Consider 14 compounds from PubChem BioAssay (NCATS).

Test [1] can be described thus: qHTS of pediatric cancer cell lines to identify multiple opportunities for drug repurposing: Confirmatory screen for NB1643 cells (AID 1347109). Note: potency is the fitted concentration of half-maximal effect; nearly all actives have a fitted effect of over 45% in size. The essentials: (§1)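 Cells (500-1,000/well) in growth media were settled 5 h at 37 degrees C, then given compounds for 48 h. Viability was read as CellTiter-Glo luminescence. Primary runs used MIPE at 11 points (0.78 nM-46 µM) and NPC at 8 points (0.59 nM-46 µM); follow-ups used 11 points.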

The nature of test [2]: qHTS of pediatric cancer cell lines to identify multiple opportunities for drug repurposing: Confirmatory screen for A673 cells (AID 1347110).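 Note: cells exposed to compound for 48 h before the viability read; nearly all actives have a fitted effect of over 65% in size.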 Note: potency is the fitted concentration of half-maximal effect. Put shortly: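 qHTS titration format: primary MIPE 0.78 nM-46 µM (11 pts), NPC 0.59 nM-46 µM; confirmation 11 pts. 48 h, CTG luminescence.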
Background: Quantitative high-throughput screening tests each substance at several concentrations.

Test [3] in a line: qHTS of pediatric cancer cell lines to identify multiple opportunities for drug repurposing: Primary screen for SJ-GBM2 cells (AID 1347091). Note: potency is the fitted concentration of half-maximal effect. Put shortly: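 Eight- or eleven-point concentration series, 48 h treatment at 37 degrees C in growth media; readout CellTiter-Glo luminescence. Potency and efficacy were taken from the concentration-response curves.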
Test [4] is described as follows: qHTS of pediatric cancer cell lines to identify multiple opportunities for drug repurposing: Primary screen for A673 cells (AID 1347092). Note: nearly all actives have a fitted effect of over 45% in size. Note: potency is the fitted concentration of half-maximal effect. Put shortly:
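Luminescence from CellTiter-Glo, taken after 15 min at room temperature, served as the proxy for metabolically active cells following 48 h treatment. Both potency and efficacy were taken from curves fitted to the titration data.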

A short description of test [5]: qHTS of pediatric cancer cell lines to identify multiple opportunities for drug repurposing: Primary screen for SK-N-MC cells (AID 1347093). Note: potency is the fitted concentration of half-maximal effect. The essentials:
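Metabolically active cells were quantified by ATP-dependent luminescence (CellTiter-Glo, 15 min at room temperature) following 48 h treatment. Cells had been plated at 500-1,000 per well and settled for 5 h beforehand.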

The nature of test [6]: qHTS of pediatric cancer cell lines to identify multiple opportunities for drug repurposing: Primary screen for NB-EBc1 cells (AID 1347095). Note: potency is the fitted concentration of half-maximal effect. The essentials:
(§2)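 Quantitative HTS format: each compound titrated (MIPE 11 points from 0.78 nM, NPC 8 points from 0.59 nM) onto cells plated 5 hours earlier. After 48 h at 37 degrees C, CellTiter-Glo luminescence was recorded.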

Test [7] is described as follows: qHTS of pediatric cancer cell lines to identify multiple opportunities for drug repurposing: Primary screen for U-2 OS cells (AID 1347096). Note: nearly all actives have a fitted effect of over 50% in size. Put shortly:
as §1

Test [8] is described as follows: qHTS of pediatric cancer cell lines to identify multiple opportunities for drug repurposing: Primary screen for Saos-2 cells (AID 1347097). Note: nearly all actives have a fitted effect of over 40% in size. The essentials: as §2
Test [9] is described as follows: qHTS of pediatric cancer cell lines to identify multiple opportunities for drug repurposing: Primary screen for SK-N-SH cells (AID 1347098).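 Note: DMSO served as neutral control and bortezomib at 2.3 µM as positive control; nearly all actives have a fitted effect of over 65% in size.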 The essentials: (§3)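 Cells (500-1,000/well) rested 5 h, then received compounds for 48 h; metabolically active cells were measured by CellTiter-Glo luminescence. Final concentrations spanned up to 46 µM (MIPE, 11-point) or 0.59 nM-46 µM (NPC, 8-point) in primary screens, 11-point in follow-ups.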

The nature of test [10]: qHTS of pediatric cancer cell lines to identify multiple opportunities for drug repurposing: Primary screen for LAN-5 cells (AID 1347100). Note: potency is the fitted concentration of half-maximal effect. Put shortly: as §1
Test [11] is described as follows: qHTS of pediatric cancer cell lines to identify multiple opportunities for drug repurposing: Primary screen for Rh18 cells (AID 1347102). Note: nearly all actives have a fitted effect of over 65% in size. Note: potency is the fitted concentration of half-maximal effect. The essentials:
as §1

A short description of test [12]: qHTS of pediatric cancer cell lines to identify multiple opportunities for drug repurposing: Primary screen for OHS-50 cells (AID 1347103). Note: nearly all actives have a fitted effect of over 40% in size. Note: potency is the fitted concentration of half-maximal effect. The essentials:
as §3

A short description of test [13]: qHTS of pediatric cancer cell lines to identify multiple opportunities for drug repurposing: Primary screen for RD cells (AID 1347104). Note: nearly all actives have a fitted effect of over 55% in size. Note: potency is the fitted concentration of half-maximal effect. Put shortly: as §2
Test [14] is described as follows: qHTS of pediatric cancer cell lines to identify multiple opportunities for drug repurposing: Primary screen for MG 63 (6-TG R) cells (AID 1347105). Note: nearly all actives have a fitted effect of over 50% in size. Put shortly: as §2
The nature of test [15]: qHTS of pediatric cancer cell lines to identify multiple opportunities for drug repurposing: Primary screen for control Hh wild type fibroblast cells (AID 1347106).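 Note: series mostly up to about 46 µM; a drop in luminescence marks cytotoxicity and a rise apparent proliferation; nearly all actives have a fitted effect of over 55% in size.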 The essentials:
as §1

A short description of test [16]: qHTS of pediatric cancer cell lines to identify multiple opportunities for drug repurposing: Primary screen for Rh30 cells (AID 1347107). Note: series mostly up to about 46 µM; nearly all actives have a fitted effect of over 75% in size. The essentials:
as §1

Test [17] can be described thus: qHTS of pediatric cancer cell lines to identify multiple opportunities for drug repurposing: Primary screen for Rh41 cells (AID 1347108).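 Note: series mostly up to about 46 µM; luminescence drop marks cytotoxic hits; nearly all actives have a fitted effect of over 70% in size.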 The essentials:
as §2

Test [18] is described as follows: qHTS of pediatric cancer cell lines to identify multiple opportunities for drug repurposing: Primary screen for BT-37 cells (AID 1347094). Note: potency is the fitted concentration of half-maximal effect. Put shortly: as §2
The nature of test [19]: qHTS of pediatric cancer cell lines to identify multiple opportunities for drug repurposing: Primary screen for NB1643 cells (AID 1347099). Note: nearly all actives have a fitted effect of over 50% in size. Note: potency is the fitted concentration of half-maximal effect. The essentials: as §2
Test [20] is described as follows: qHTS of pediatric cancer cell lines to identify multiple opportunities for drug repurposing: Primary screen for BT-12 cells (AID 1347101). Note: nearly all actives have a fitted effect of over 25% in size. The essentials: as §3

Several values for one entry are separate records, joined by “and”; a condition that tells them apart may be missing. Equal entries are not always repeated. Records with an inconclusive call do not appear. A number with no mark means an inactive call. Activity calls are given as the source filed them. Calls come from the whole dose curve; as a rule, active = well fitted curve in the direction sought with a large enough effect; inconclusive = small, poorly fitted or top-dose-only effect, or another doubt; inactive = no such curve, though single readings can be large; an effect the other way counts as inactive or inconclusive.

Regarding `N[C@@H](Cc1ccc(N(CCCl)CCCl)cc1)C(=O)O`, the Potency is 6570 nM (active) in test [1] and 16500 nM (active) in test [2].
On to `CN(C)[C@@H]1C(=O)C(C(N)=O)=C(O)[C@@]2(O)C(=O)C3=C(O)c4c(O)cccc4[C@@](C)(O)[C@H]3C[C@@H]12`, for which the Potency result in test [3], in test [4], in [5], in test [6], in [7] and in [8] was “inactive” in each case. In addition, the Potency result in [9], in test [10], in [11], in test [12], in test [13] and in test [14] was “inactive” each time. Besides, the Potency entry in test [15], in test [16] and in test [17] was “inactive” in each case.
With `CC1OC(C)OC(C)O1` (stereo not given), the Potency entry in test [3], in [4], in test [5], in test [18], in test [6] and in [7] was “inactive” each time. In addition, the Potency entry in test [19], in [10], in test [20], in [11], in test [13] and in [14] was “inactive” throughout. For the same compound, the Potency entry in test [15] and in [16] was “inactive” throughout.
On to `Cc1sc2c(c1C)C(c1ccc(Cl)cc1)=N[C@@H](CC(=O)OC(C)(C)C)c1nnc(C)n1-2`, for which the Potency in test [3] was 2640 nM (active); in [4], 469 nM (active); in [5] it was 118 nM (active); in test [18], 1370 nM (active); in test [6], 4180 nM (active); in test [19], 5900 nM (active). For the same compound, the Potency was 590 nM (active) in [10]; 935 nM (active) in [11]; 344 nM (active) in test [12]; 590 nM (active) in test [13]; 1310 nM (active) in test [1]. Besides, the Potency result in test [2] was “inactive”.
As for `C=CCN1CC[C@]23c4c5ccc(O)c4O[C@H]2C(=O)CC[C@@]3(O)[C@H]1C5`, the Potency entry in [3], in test [4], in test [5], in [18], in [6] and in test [7] was “inactive” throughout. Moreover, the Potency result in test [19], in [10], in test [20], in test [11], in test [12] and in test [13] was “inactive” each time. Also, the Potency result in [14], in test [15], in test [16] and in test [17] was “inactive” in each case.
Turning to `c1ccc(C2CC2)c(OCC2=NCCN2)c1`, the Potency entry in [3], in test [4], in [5], in test [18], in test [6] and in [7] was “inactive” each time. The Potency entry in test [19], in test [10], in test [20], in [11], in test [13] and in test [14] was “inactive” in each case. Also, the Potency entry in test [15] and in test [16] was “inactive” throughout.
As to `Oc1ccccc1-c1ccccc1`, the Potency entry in test [3], in test [4], in [5], in test [18], in [6] and in [7] was “inactive” throughout. Besides, the Potency result in test [19], in test [10], in test [20], in test [11], in [12] and in [13] was “inactive” in each case. Also, the Potency result in [14], in [15] and in [16] was “inactive” each time.
For the compound `COC1(CS(=O)c2ccccc2)CCN(CCc2c[nH]c3ccc(F)cc23)CC1` (stereo not given), the Potency result in test [3], in test [4], in test [5], in test [6], in test [7] and in [8] was “inactive” each time. For the same compound, the Potency entry in [19], in test [10], in test [20], in [11], in [13] and in test [14] was “inactive” each time. The Potency entry in test [15] and in [16] was “inactive” in each case.
In the case of `O=C(NC(O)C(Cl)(Cl)Cl)NC(O)C(Cl)(Cl)Cl` (stereo not given), the Potency entry in [3], in test [4], in test [5], in test [18], in test [6] and in test [7] was “inactive” each time. For the same compound, the Potency result in test [19], in test [10], in [20], in test [11], in [12] and in test [13] was “inactive” in each case. The Potency entry in test [14], in test [15], in test [16] and in [17] was “inactive” each time.
Regarding `CCN(CC)CCN1C(=O)CN=C(c2ccccc2F)c2cc(Cl)ccc21`, the Potency entry in test [3], in [4], in test [5], in test [18], in [6] and in test [7] was “inactive” each time. Besides, the Potency result in [9], in test [19], in [10], in [20], in [11] and in test [13] was “inactive” in each case. In addition, the Potency result in [14], in [15], in [16] and in [17] was “inactive” throughout.
Turning to `Cn1c(CCCC(=O)O)nc2cc(N(CCCl)CCCl)ccc21`, the Potency result in test [3], in test [4], in [7], in [20], in [11] and in test [13] was “inactive” each time. Also, the Potency result in test [14], in test [15] and in test [16] was “inactive” each time. Further, the Potency in test [5] is 26400 nM (active); in test [6], 2640 nM (active); in [19], 18700 nM (active); in test [12], 24.6 µM (active) and 24.3 µM (active); in test [1], 16500 nM (active).
As to `CC(C)=CCOc1c2occc2cc2ccc(=O)oc12`, the Potency entry in [3], in test [4], in test [5], in test [18], in test [6] and in test [7] was “inactive” in each case. The Potency entry in test [19], in [10], in test [11], in test [13], in test [14] and in test [15] was “inactive” in each case. Further, in test [16], the Potency result was “inactive”.
For the compound `O=c1[nH]c2ccccc2n1CCCN1CCC(n2c(=O)[nH]c3cc(Cl)ccc32)CC1`, the Potency result in test [3], in test [4], in [5], in test [18], in test [6] and in [7] was “inactive” throughout. Besides, the Potency result in [19], in test [10], in test [11], in test [12], in [13] and in [14] was “inactive” in each case. In addition, the Potency result in test [15], in test [16] and in test [17] was “inactive” throughout. Moreover, the Potency in test [1] was 7370 nM (active); in test [2], 26100 nM (active).
In the case of `Cc1ccc(-c2nc3ccc(C)cn3c2CC(=O)N(C)C)cc1`, the Potency result in test [3], in test [4], in test [5], in test [18], in [6] and in test [7] was “inactive” in each case. Also, the Potency entry in test [9], in [19], in test [10], in test [20], in test [11] and in test [12] was “inactive” each time. Also, the Potency result in test [13], in [14], in test [15], in test [16] and in [17] was “inactive” throughout.
